Data: PubChem BioAssay (Tox21)
Values joined by “and” are separate entries in the source; they are usually repeats but may differ in a detail not shown here. Equal entries are not always repeated. Records with an inconclusive call do not appear. Entries that show only a call come without a potency. The source holds several records for some structures; these can differ, active in one and inactive in another. Active and inactive are the calls of the source. The call rests on the fitted dose curve; in most records, active means well fitted curve in the direction sought with a large enough effect in the repeat runs; inconclusive means weak or mixed curves; inactive means no such curve, though single readings can be large; an effect the other way counts as inactive or inconclusive. Residues, ends and D or L forms follow the SMILES beside them.

What was measured:
[1] = target: Cytochrome P450 2C9 (Homo sapiens) (UniProt P11712); test: Cytochrome P450 Family 2 Subfamily C Member 9 (CYP2C9) small molecule antagonists: luciferase reporter qHTS assay (AID 1671198); further: potency means the concentration at half of the fitted maximal effect
How it was run: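 CYP2C9 activity was measured with a P450-Glo proluciferin substrate. Enzyme–substrate mix was held with compound for 10 min at room temperature, then NADPH regeneration solution was added for 1 h at 37C. Luciferin product was read as luminescence.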

[2] = target: Cytochrome P450 1A2 (Homo sapiens) (UniProt P05177); test: Cytochrome P450 Family 1 Subfamily A Member 2 (CYP1A2) small molecule antagonists: luciferase reporter qHTS assay (AID 1671199); further: potency means the concentration at half of the fitted maximal effect
How it was run: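 P450-Glo CYP1A2 enzyme–proluciferin substrate mix with compound 10 min at room temperature, then NADPH regeneration 1 h at room temperature. Luciferin detection reagent added, luminescence read after 20 min; furafylline positive control.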

[3] = target: Voltage-gated inwardly rectifying potassium channel KCNH2 (Homo sapiens) (UniProt Q12809); test: Human Ether-a-go-go-Related Gene (hERG) channel small molecule antagonists: fluorescence cell-based qHTS assay (AID 1671200);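 further: hERG-expressing U2OS cells given a thallium stimulus after FluxOR II dye loading; series mostly up to about 77 µM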
How it was run: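 Channel function was assessed by thallium flux. Cells seeded the previous day and kept at 37 C took up FluxOR II dye over 1 h in the dark at room temperature, then sat another 10 min before stimulation.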

[4] = target: Cytochrome P450 3A4 (Homo sapiens) (UniProt P08684); test: Cytochrome P450 Family 3 Subfamily A Member 4 (CYP3A4) small molecule antagonists: luciferase reporter qHTS assay (AID 1671201); further: series mostly up to about 120 µM
How it was run: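 Compounds in DMSO were pin-transferred onto CYP3A4 enzyme-substrate mix and held 10 min at room temperature. NADPH regenerating solution started the reaction for 1 h; luciferin detection reagent stopped it, and luminescence was read after 20 min.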
Further: nearly all actives have a fitted effect of over 50% in size.

Chain of Cytochrome P450 3A4 (Homo sapiens) (P08684 whole entry, looked up): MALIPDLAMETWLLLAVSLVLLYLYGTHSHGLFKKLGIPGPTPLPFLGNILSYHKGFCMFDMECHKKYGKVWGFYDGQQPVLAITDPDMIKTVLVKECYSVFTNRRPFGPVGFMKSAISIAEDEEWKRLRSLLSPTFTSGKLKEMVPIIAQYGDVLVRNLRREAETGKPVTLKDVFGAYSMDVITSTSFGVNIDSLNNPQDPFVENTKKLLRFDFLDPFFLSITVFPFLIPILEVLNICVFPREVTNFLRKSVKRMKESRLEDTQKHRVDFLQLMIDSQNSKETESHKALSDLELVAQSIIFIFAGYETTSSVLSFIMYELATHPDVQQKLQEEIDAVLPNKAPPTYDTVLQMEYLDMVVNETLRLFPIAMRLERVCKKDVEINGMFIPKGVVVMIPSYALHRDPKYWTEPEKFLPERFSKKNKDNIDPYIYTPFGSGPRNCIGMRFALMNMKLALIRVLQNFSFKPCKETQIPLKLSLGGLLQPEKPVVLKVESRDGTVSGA
Chain of Cytochrome P450 1A2 (Homo sapiens) (P05177 whole entry, looked up): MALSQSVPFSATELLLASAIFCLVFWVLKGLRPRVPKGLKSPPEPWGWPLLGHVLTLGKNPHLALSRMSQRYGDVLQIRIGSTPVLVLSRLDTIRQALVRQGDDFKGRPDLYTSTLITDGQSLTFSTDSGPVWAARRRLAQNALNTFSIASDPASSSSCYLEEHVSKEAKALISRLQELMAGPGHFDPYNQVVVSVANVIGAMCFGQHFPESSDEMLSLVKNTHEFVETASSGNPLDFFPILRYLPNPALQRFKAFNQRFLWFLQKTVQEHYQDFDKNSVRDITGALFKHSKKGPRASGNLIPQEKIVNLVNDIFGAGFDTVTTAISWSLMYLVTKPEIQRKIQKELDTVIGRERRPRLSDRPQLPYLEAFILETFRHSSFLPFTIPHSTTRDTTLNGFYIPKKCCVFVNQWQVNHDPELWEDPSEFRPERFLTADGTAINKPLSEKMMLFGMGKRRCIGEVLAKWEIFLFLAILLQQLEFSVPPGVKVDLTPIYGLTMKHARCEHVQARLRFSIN
Chain of Voltage-gated inwardly rectifying potassium channel KCNH2 (Homo sapiens) (Q12809 whole entry, looked up): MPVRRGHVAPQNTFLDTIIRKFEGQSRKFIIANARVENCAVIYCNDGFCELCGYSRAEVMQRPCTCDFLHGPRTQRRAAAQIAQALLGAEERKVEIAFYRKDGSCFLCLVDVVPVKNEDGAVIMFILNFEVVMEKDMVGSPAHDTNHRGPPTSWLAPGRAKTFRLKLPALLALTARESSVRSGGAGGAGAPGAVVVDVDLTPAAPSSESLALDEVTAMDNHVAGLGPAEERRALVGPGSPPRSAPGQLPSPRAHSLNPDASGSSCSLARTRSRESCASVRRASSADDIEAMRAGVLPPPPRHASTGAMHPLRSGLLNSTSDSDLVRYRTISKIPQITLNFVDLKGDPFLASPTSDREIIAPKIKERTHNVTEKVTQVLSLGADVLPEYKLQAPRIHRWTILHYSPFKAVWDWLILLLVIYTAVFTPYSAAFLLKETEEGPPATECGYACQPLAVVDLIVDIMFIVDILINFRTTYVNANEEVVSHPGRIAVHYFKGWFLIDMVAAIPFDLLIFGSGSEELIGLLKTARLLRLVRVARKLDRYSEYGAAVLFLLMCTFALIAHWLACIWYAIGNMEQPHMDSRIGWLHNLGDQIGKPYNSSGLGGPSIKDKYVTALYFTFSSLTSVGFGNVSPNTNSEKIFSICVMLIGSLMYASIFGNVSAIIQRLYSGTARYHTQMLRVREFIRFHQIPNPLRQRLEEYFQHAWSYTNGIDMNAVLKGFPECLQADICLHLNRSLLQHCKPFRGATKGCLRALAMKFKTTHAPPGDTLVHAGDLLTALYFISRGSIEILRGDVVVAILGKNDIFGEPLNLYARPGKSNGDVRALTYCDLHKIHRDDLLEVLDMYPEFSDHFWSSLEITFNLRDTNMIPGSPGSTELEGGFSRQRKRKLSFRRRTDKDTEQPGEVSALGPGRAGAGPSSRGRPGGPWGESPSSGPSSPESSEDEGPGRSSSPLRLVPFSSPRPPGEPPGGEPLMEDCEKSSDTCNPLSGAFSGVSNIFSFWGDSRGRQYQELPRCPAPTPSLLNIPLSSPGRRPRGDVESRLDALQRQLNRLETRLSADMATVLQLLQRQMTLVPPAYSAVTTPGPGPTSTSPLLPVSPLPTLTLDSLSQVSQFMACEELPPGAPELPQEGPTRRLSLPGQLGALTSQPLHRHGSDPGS
Chain of Cytochrome P450 2C9 (Homo sapiens) (P11712 whole entry, looked up): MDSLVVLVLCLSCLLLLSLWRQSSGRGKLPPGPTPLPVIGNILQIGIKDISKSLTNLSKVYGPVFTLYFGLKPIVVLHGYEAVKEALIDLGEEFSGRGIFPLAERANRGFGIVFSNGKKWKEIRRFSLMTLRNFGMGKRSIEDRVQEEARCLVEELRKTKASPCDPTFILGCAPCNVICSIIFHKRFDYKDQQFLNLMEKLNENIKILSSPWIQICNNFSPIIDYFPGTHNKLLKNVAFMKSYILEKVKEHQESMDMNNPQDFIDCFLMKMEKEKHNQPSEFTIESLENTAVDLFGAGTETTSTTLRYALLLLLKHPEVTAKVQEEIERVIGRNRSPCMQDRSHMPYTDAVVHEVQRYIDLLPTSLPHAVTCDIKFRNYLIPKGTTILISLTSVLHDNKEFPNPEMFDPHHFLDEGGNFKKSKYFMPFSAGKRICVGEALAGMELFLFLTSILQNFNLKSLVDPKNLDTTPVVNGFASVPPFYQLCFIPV

SMILES	Potency [1]	Potency [2]	outcome [3]	Potency [4]
NC(N)=NC(=O)c1nc(Cl)c(N)nc1N	inactive	inactive	inactive	inactive
CC1(C)[C@@H]2CC[C@@]1(C)C(=O)C2	inactive	inactive	inactive	inactive
CC(C)(Oc1ccc(C2CC2(Cl)Cl)cc1)C(=O)O (stereo unspecified)	30.5 µM (active) and 22.4 µM (active) and 15.5 µM (active)	inactive	inactive	inactive
Nc1ccn([C@H]2CC[C@@H](CO)O2)c(=O)n1	inactive	inactive	inactive	inactive
COC(=O)[C@H](Cc1ccccc1)NC(=O)[C@@H](N)CC(=O)O (H-Asp-Phe-OMe)	inactive	inactive	inactive	inactive
O=C(O)c1cc(N=Nc2ccc(S(=O)(=O)Nc3ccccn3)cc2)ccc1O	14.2 µM (active) and 17.8 µM (active) and 8.71 µM (active)	inactive	inactive	inactive
O=c1ccc2ccccc2o1	inactive	36.3 µM (active) and 31.7 µM (active) and inactive	inactive	inactive
O=C1NC(=O)c2ccccc21	inactive	inactive	inactive	inactive
NNC(=O)c1ccncc1	35.7 µM (active) and 13.3 µM (active)	40 µM (active) and 26.5 µM (active) and 27.5 µM (active)	inactive	
Nc1ccc(S(=O)(=O)Nc2nccs2)cc1	inactive	inactive	inactive	inactive
CCCN(CCC)S(=O)(=O)c1ccc(C(=O)O)cc1	inactive	inactive	inactive	
O=S(=O)(O)c1ccc2cc(O)ccc2c1	inactive	inactive and 39.9 µM (active)	inactive	inactive
CCCC(CCC)C(=O)O	79.6 µM (active) and inactive	5.62 µM (active) and inactive	inactive	inactive
C/C=C/c1ccc(OC)cc1	inactive and 13.8 µM (active)	inactive and 17.4 µM (active)	inactive	
c1ccc2[nH]ccc2c1	35 µM (active) and inactive	35 µM (active) and 35.6 µM (active) and 17.4 µM (active)	inactive	inactive
CCCCC(CC)COC(=O)/C=C/c1ccc(OC)cc1 (stereo unspecified)	19.9 µM (active) and 12.6 µM (active) and 11 µM (active)	19.9 µM (active) and 12.6 µM (active) and 13.8 µM (active)	inactive	inactive
CCCCOC(=O)CC(CC(=O)OCCCC)(OC(C)=O)C(=O)OCCCC	2.75 µM (active) and 2.86 µM (active) and 2.52 µM (active)			
CC(=O)Nc1nnc(S(N)(=O)=O)s1	inactive	inactive	inactive	inactive
CC(=O)OCC(COC(C)=O)OC(C)=O	inactive	62.5 µM (active) and inactive	inactive	inactive
Cc1cc(=O)[nH]c(=S)[nH]1	inactive	inactive	inactive	inactive
O=C(O)CCC(=O)O	inactive	inactive	inactive	inactive
O=C(C1CCCCC1)N1CC(=O)N2CCc3ccccc3C2C1 (stereo unspecified)	inactive	31.7 µM (active) and 28.3 µM (active) and 17.4 µM (active)	inactive	
